One may read the AC50 as the concentration giving half of the maximal activity seen.

SMILES strings stand for the structures. Calls of active or inactive are those of the source. How the source made its calls: active means hit-call score of the fitted dose curve at least 0.9, where 1 is the maximum; inactive means score below 0.9.

In PubChem BioAssay (EPA / NIEHS) one finds outcome and AC50 data, which are given here for 16 molecules.

Read-out in this test: JUN Transcription Factor, JUN (gene 3725)
Put plainly: LTEA_HepaRG_JUN: Life Technologies and Expression Analysis (LTEA) Assay for JUN Transcription Factor using HepaRG (AID 2283513). The following applies: mRNA level, 48 h; actives raise or lower the signal. The protocol:
LTEA_HepaRG is a cell based, multiplexed-readout assay that uses HepaRG, a human liver cell line, with measurements taken at 48 hours after chemical dosing on a 96-well plate.LTEA_HepaRG_JUN is one of 102 assay component(s) measured in the LTEA HepaRG cell culture assay. It is a marker of Cell proliferation, survival, death.Data from the assay component LTEA_HepaRG_JUN was analyzed into 1 endpoint. This assay endpoint, LTEA_HepaRG_JUN, was analyzed with bidirectional fitting relative to DMSO as the negative control and baseline of activity. Using a type of inducible reporter, measures of mRNA induction for gain or loss-of-signal activity can be used to understand regulation of transcription factor activity. To generalize the intended target to other relatable targets, this assay endpoint is annotated to the dna binding intended target family, where the subfamily is basic leucine zipper.
A total of 1060 chemcials from the ToxCast library were tested in eight-point concentration-response experiments. Cell culture and cytotoxicity assays were conducted at Thermo Fisher Scientific's Custom Services facility (Madison, WI). A single lot of human HepaRG cells (Thermo Fisher Scientific, Frederick, MD) was used for the cell culture experiments. 96-well format collagen type I coated plates of human HepaRG cells were prepared using established methods. Briefly, cryopreserved HepaRG cells were thawed, plated at a density of approximately 100,000 cells/well in HepaRG Thaw, Plate, and General Purpose media (HPRG770, Thermo Fisher Scientific), and incubated for 48 hours. 0.5% DMSO was selected as vehicle control to balance the requisite need of DMSO in HepaRG cultures to maintain differentiation (for example, baseline metabolism, proportions of hepatocytes vs. cholangiocytes), while enabling further hepatic receptor pathway activation (for example, PXR and CAR) in response to chemical exposure. 48 hours after plating, the culture medium was replaced with HepaRG Serum-Free Incudtion Media. Cells were exposed to each test chemical in duplicate and maintained in CO2 incubators for another 48 hours. Chemical plates were thawed to room temperature and 200x concentrations of treatment groups were prepared. 8-point conentration-reponse curves were made with the highest exposure at 100 uM, followed by half-log dilutions, all in 0.5% DMSO. Each test plate contained variouse controls, induction positive controls (1mM phenobarbital), cytotoxicity positive controls ([…] aflatoxin B1), vehicle controls (0.5% DMSO), and total lysis controls (0.5% DMSO). Cell morphology images were taken using an Essen IncuCyte FLR automated microscope, with six 96-well plates imaged in about 24 minutes. Images were captured and exported and JPEG files. Spent culture media was transfered to black-well plates for the LDH assay, and remaining media was sorted at -80 C for later use. Cells were treated with RLT buffer and frozen until shipped for gene expression analysis. Total RNA was isolated from the cell suspension in 75 uL of Buffer RLT (Qiagen, Germantown, MD 20874) by Quintiles/Expression Analysis (Durham, NC) using a custom isolation procedure. Total RNA from each plate well was transferred to a preamplification plate. Fluidigm's 96.96 Dynamic ArrayTM (Fluidigm, Amsterdam, the Netherlands) technology was used for gene expression analyses by quantitative reverse transcription polymerase chain reaction (qRT-PCR, performed by Quintiles/Expression Analysis, Durham, NC)89. Standard TaqManTM Assays (Applied Biosystems/ThermoFisher Scientific, Foster City, CA) were used to assess the expression of 93 genes selected based on their selectivity and sensitivity to important hepatic receptors known to be modulated by environmental chemicals; importance in human hepatocyte functionality; and hepatotoxicity. […]
Turning to `CN(C)CCOC(c1ccccc1)c1ccccc1`, the outcome was inactive.
On the same count and under the same terms, the value for `O=C1NS(=O)(=O)c2ccccc21` was “inactive”.
Take `Cc1[nH]nc2c1N=C(c1ccccc1Cl)c1cc([N+](=O)[O-])ccc1N2`: the AC50 is 20.5 µM (active).
Regarding `CCCCCCCCCCCCOS(=O)(=O)O`, the AC50 was 50 µM (active).
With `CCCCCCCCCCCCCCC`, the molecule was classed as inactive.
The same measure, in the same setting: next, `CN(Cc1cnc2nc(N)nc(N)c2n1)c1ccc(C(=O)N[C@@H](CCC(=O)O)C(=O)O)cc1`: “inactive”; `CC(=O)Nc1ccc(O)cc1`: “inactive”.
Consider `CCCCc1oc2ccccc2c1C(=O)c1cc(I)c(OCCN(CC)CC)c(I)c1`, for which the AC50 was 66.1 µM (active).
On the same count and under the same terms, the value for `O=C(CCCN1CCC(O)(c2ccc(Cl)cc2)CC1)c1ccc(F)cc1` was 82.7 µM (active); that for `N=C(N)c1ccc(OCCCCCOc2ccc(C(=N)N)cc2)cc1` was 12.6 µM (active).
As to `CCC(C)c1ccccc1O` (stereo unspecified), the call was inactive.
On the same count and under the same terms, the value for `O=C(c1ccccc1)c1ccccc1` was “inactive”.
For `CCCCC=O`, the result was inactive.
Same read-out and setting: the value for `OCC(CO)(CBr)CBr` was “inactive”; that for `CCCCC(CC)C(=O)O` (stereo unspecified) was “inactive”; that for `CS(=O)(=O)c1ccc([C@@H](CC2CCCC2)C(=O)Nc2cnccn2)cc1Cl` was “inactive”.
